The panel holds about 83,000 compounds, 20% with a hit somewhere; the sample as a whole holds those more often.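 Assay: single dose, 48 h. Readout: percent growth (0 = no net growth; negative = cell death). Active: <10.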 Values without a mark were called inactive. Active and inactive are the calls of the source.

This experiment concerns HCT-116 colon. Description: NCI-60 one-dose screen, 48 h (100 = growth as untreated, 0 = no growth, -100 = all killed). As to conditions: 10 µM unless noted. As to the method: Growth inhibition of the HCT-116 human tumor cell line is measured as a screen for anti-cancer activity. Cells are grown in 96 well plates and exposed to the test compound for 48 hours. Compounds are tested at a single concentration, which is 10^-5 M for most compounds. The reported endpoint is percent growth (GI% or GIPRCNT), where numbers from 0 - 100% represent growth inhibition, and numbers from -100% - 0 represent cell death. For example, a value of 40 represents 60% growth inhibition. A value of 0 means no net growth occurred over the course of the experiment. A value of -40 indicates 40% of cells at the beginning of the experiment died by the end of the experiment. A value of -100 means all cells are dead at the end of the experiment.
NCI-60 Human Tumor Cell Lines Screen was performed using the standard one-dose NCI protocol, which is described in more detail at https://dtp.cancer.gov/discovery_development/nci-60/default.htm.
Compounds with GIPRCNT values below 10 were considered active. Activity score was based on GIPRCNT using the following formula: […]
Score is 0 for GIPRCNT values of 100 or above, 50 for GIPRCNT values of 0, and 100 for GIPRCNT values of -100.
For `O=C(/C=C/C12c3ccccc3C(c3ccccc31)C1C(=O)NC(=O)C12)c1ccc(Cl)cc1` (stereo not given), the growth is -27.8% (active). In the case of `CN1CCN(c2ccc(Nc3ncc(Cl)c(NC[C@@H]4CCCO4)n3)cc2)CC1` it was 4.74% (active); in that of `C=C(CNCCc1ccc(O)cc1)[C@@H]1CC[C@]2(COC3CCCCO3)CC[C@]3(C)[C@H](CC[C@@H]4[C@@]5(C)CCC(NCCO)C(C)(C)[C@@H]5CC[C@]43C)[C@@H]12` (stereo not given in full), -95.3% (active); in that of `O=C(O)C1C[C@](O)(c2ccc(F)cc2)[C@@H](c2ccc(F)cc2)O1` (stereo not given in full), 100%. For the compound `O=c1[nH]c(=O)n(C2CC(O)C(CO)O2)cc1CO` (stereo not given), the growth was 91.4%. In the case of `CC1(C)C(=O)/C(=C\c2cccnc2)C[C@]2(C)[C@H]3CC=C4[C@@H]5C[C@@](C)(C(=O)O)CC[C@]5(C)CC[C@@]4(C)[C@]3(C)CC[C@@H]12`, the growth was 91.9%. For the compound `COc1cc2oc(-c3cccc(C(=O)Nc4ccc(C)cc4)c3)cc(=O)c2c(OC)c1OC`, the growth is 19.6%.

As for `COc1ccc(-c2c(N)n[nH]c2-c2ccccc2O)cc1OC`, the growth was 94.9%. On to `CN1C[C@@H](c2ccc(Cl)cc2)[C@]2(NC(=S)N(c3ccccc3)C2=O)[C@@]12C(=O)NC1C=CC(Br)=C[C@H]12` (stereo not given in full), for which the growth was 27.5%.

Take `COc1ccc(-c2cn(-c3cccc(C(=O)/C=C/c4cc(OC)c(OC)c(OC)c4)c3)c(=O)[nH]2)cc1`: the growth was -91.9% (active). On to `CCCCOc1nc2ccc(Cl)cc2cc1/C=C/C(=O)/C=C1/CC(c2cc3cc(Cl)ccc3nc2OCCCC)Nc2ccccc2N1` (stereo not given), for which the growth was 97.6%. In the case of `CCOC(=O)c1ccc(-c2ccc3cc(OC)ccc3c2)nc1C` it was 78.1%; in that of `COc1cc2c(cc1OC)-c1ccc3cc4c(cc3c1N(CCCN1CCCCC1)C2)OCO4`, 24.6%; in that of `Cc1c2c(cn1Cc1ccccc1)CCc1cn(C)nc1-2`, 74.3%. As for `O=c1oc2ccc(Cl)cc2cc1-c1cs/c(=N/N=C\c2ccc(Cl)cc2)n1/N=C/c1ccc(Cl)cc1`, the figure is 91.9%; as for `Cc1ccc(-n2nnc(C3=NCCc4c3[nH]c3ccc(Cl)cc43)c2C)cc1`, 71.6%. In the case of `C=C1c2c(C)nn(-c3ccc(N)cc3)c2N(C)C23CC1C1(C)c4c(C)nn(-c5ccc(N)cc5)c4N(C)C(C)(CC12)C3` (stereo not given) it was 33.5%. Turning to `Cc1ccccc1NC(=O)CN(C)C`, the growth was 101%. On to `CCOC(=O)c1nnn(C(Cc2ccccc2Cl)C(=O)OCC)c1C` (stereo not given), for which the growth is 100%. Consider `CN1CCN(c2ccc3nc(/N=C/c4ccc5sc(-c6ccc([N+](=O)[O-])cc6)nc5c4)sc3c2)CC1`, for which the growth is 107%.

As to `CCCCN1CCN(c2ccc3nc(-c4ccc5nc(-c6cc(OC)c(OC)c(OC)c6)[nH]c5c4)[nH]c3c2)CC1`, the growth was 41.1%. `O=S(=O)(Nc1ccsc1-c1nc(-c2ccccc2)no1)c1cc(Cl)cc(Cl)c1`: the growth is 89.9%.

As to `CCOC(=O)c1nnn(-c2ccccc2)c1C1=CN(C)CCC1`, the growth was 87.7%. Turning to `CCOC(=O)C(O)C(O)(c1ccccc1)c1ccccc1` (stereo not given), the growth is 105%. As for `COc1ccc(-c2cc(-c3ccc(Nc4nc(Nc5ccccc5)nc(Nc5ccc(Cl)cc5)n4)cc3)nc(N)c2C#N)cc1`, the figure is -88.5% (active). As for `O=C(Oc1ccc[nH]c1=O)c1cc([N+](=O)[O-])cc([N+](=O)[O-])c1`, the growth is 103%. For `O=C1NC(=S)S/C1=C\N1N=C(c2ccc(Cl)cc2)CC1c1ccc(F)cc1` (stereo not given), the growth was 81.9%. In the case of `Nc1nc(I)c2ncn(C3OC(CO)C(O)C3O)c2n1` (stereo not given) it was 110%; in that of `CCCCN(CCCC)CCCn1c(=O)c2sc3ncccc3c2n2nnc(-c3ccccc3)c12`, 83.6%; in that of `CCCCN(Cc1ccc(C(=O)NO)cc1)C(=O)Nc1ccc(OCCCCCCCCCn2cc(CCCCC(=O)N[C@H](C(=O)N3C[C@H](O)C[C@H]3C(=O)NCc3ccc(-c4scnc4C)cc3)C(C)(C)C)nn2)cc1`, 20.9%.

For the compound `CCN(CC)CCCC(C)NCc1ccccc1` (stereo not given), the growth is 90.8%. As for `COc1ccc(C2CC(c3ccccc3)=NN2c2nc(C)c(C(C)=O)s2)cc1` (stereo not given), the figure is 97.3%; as for `COc1cc(C(=O)/C=C/c2c(C(F)(F)F)nc3ccccn23)cc(OC)c1OC`, -84.3% (active). As for `Cc1ccc(S(=O)(=O)Nc2sccc2-c2nc(-c3ccccc3)no2)cc1`, the growth was 85.9%. As for `Cc1cc(-c2noc(C(F)(F)F)n2)ccc1N1CCN(c2cc(C(=O)N(C)C)no2)CC1`, the figure is 45.7%; as for `O=C(Nc1ccccc1)c1sc(-c2cccc(C(F)(F)F)c2)cc1O`, 67.9%; as for `C=CCOc1cccc(/C=C2\SC(=Nc3ccc(O)cc3)NC2=O)c1`, 5.94% (active). As for `CCCn1nc(-c2ccccc2)c2c(-c3ccccc3)onc2c1=O`, the figure is 58.9%; as for `C[N+](C)(C)CCOC(OCC[N+](C)(C)C)(c1ccccc1)c1ccccc1`, 105%; as for `CN1C[C@@H](c2ccc(Cl)cc2)[C@]2(NC(=S)N(c3ccc(F)c(Cl)c3)C2=O)[C@@]12C(=O)NC1C=CC(Cl)=C[C@H]12` (stereo not given in full), -49% (active).
